Hits are enriched below; roughly 4.8% of the tested compounds scored in any of these assays.
hcDAF12 agonist: activates DAF-12 receptor from parasite H. contortus; HEK293 hcDAF-12 lit1-tk-luc reporter, luminescence; 0% DMSO, 100% Δ7-dafachronic acid; activation, % at 6.8 µM; hit rate 1.4% among 370,000; AID 652067;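 active means activation above the mean of all tested compounds plus 3 SD, cut at about 5.5% in these data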;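 further: 100% = response to 3 µM Δ7-dafachronic acid high control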
DAX1 inh-1: inhibits human nuclear receptor DAX1. P51843. HEK293 Gal4-DAX1 luciferase reporter, luminescence. inhibition, % at 6.75 µM. hit rate 0.99% among 340,000. AID 504766;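 active means inhibition above the mean over all tested compounds plus 3 SD, cut at about 4.2% in these data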;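 further: 0% = DAX1-transfected cells with DMSO and 100% = empty-vector control cells with DMSO; inhibition shows as a rise in luminescence from relieved DAX1 repression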
Target sequence (P51843 207-470 limits assumed): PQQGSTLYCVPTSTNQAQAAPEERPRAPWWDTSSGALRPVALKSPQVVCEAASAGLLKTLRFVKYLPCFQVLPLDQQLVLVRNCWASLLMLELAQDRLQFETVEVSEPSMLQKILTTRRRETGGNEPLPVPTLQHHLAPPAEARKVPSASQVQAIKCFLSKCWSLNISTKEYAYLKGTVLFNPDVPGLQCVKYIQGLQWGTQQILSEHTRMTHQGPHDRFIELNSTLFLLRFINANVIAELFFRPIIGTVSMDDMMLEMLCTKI
SMARCA2 activ: SMARCA2 function activation, primary screen. MG213 cells, MMTV-luciferase reporter, dexamethasone, overnight. activation, % at 9.1 µM. hit rate 1% among 370,000. AID 652017; in the data active means activation above about 7.8%;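 further: 0% = vehicle wells and 100% = reference activator wells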
ssDAF-12 act: S. stercoralis DAF-12 activation, primary screen | HEK293 ssDAF-12/GRIP1 lit1-tk-luc reporter, luminescence; % of 3 µM dafachronic acid response | activation, % at 6.8 µM | hit rate 1% among 370,000 | AID 652126;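 active means activation above the mean over all tested compounds plus 3 SD, cut at about 0.9% in these data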;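 further: 0% = DMSO-only wells and 100% = 3 µM delta7-dafachronic acid wells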
DAX1 inh-2: inhibitors of DAX1 repression of SF-1 activated StAR promoter; HEK293T StAR-luciferase reporter, SF-1/DAX-1 repression relief; inhibition, % at 6.8 µM; hit rate 1.1% among 370,000; AID 652010;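 active means inhibition above the mean over all tested compounds plus 3 SD, cut at about 3.6% in these data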;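 further: 0% = DAX-1 cells with DMSO and 100% = cells lacking DAX-1 with DMSO; higher inhibition means more luminescence from relief of DAX-1 repression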
hgDAF12 agonist: agonists of H. glycines DAF-12 nuclear receptor; HEK293 GAL4-hgDAF12 UAS-luciferase reporter, agonist luminescence; normalized to butyrate control; activation, % at 6.8 µM; hit rate 1.8% among 370,000; AID 687014;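 active means activation above a cutoff set at the mean of all screened compounds plus 3 SD, cut at about 10% in these data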;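 further: 0% = DMSO wells and 100% = sodium butyrate wells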
* = called active by the depositor; x = no result given.

SMILES	hcDAF12 agonist	DAX1 inh-1	SMARCA2 activ	ssDAF-12 act	DAX1 inh-2	hgDAF12 agonist
COc1cc(C2C3=C(CC(C)(C)CC3=O)Nc3c2c(=O)[nH]c(=O)n3Cc2ccccc2)ccc1O (stereo not drawn)	-1	4.3*	-2	-1	0	1
Cc1ccsc1C(=O)OCc1nc2ccsc2c(=O)[nH]1	-1	-1	-2	-1	1	1
O=C1CC(N2CCN(c3ccccn3)CC2)C(=O)N1c1ccc(F)cc1 (stereo not drawn)	0	x	-1	1.7*	0	1
CN(C)c1nc(Cl)nc(NCCOc2ccccc2)n1	0	4.3*	-3	-1	0	-2
O=C(CCc1ccccc1)Nc1ccc(S(=O)(=O)Nc2nccs2)cc1	6.3*	-1	-2	0	0	2
COc1ccc(NC(=O)NCCC2=CCCCC2)cc1	2	1	5	-1	2	12*
N/C(=N\OC(=O)C1CCCCC1)c1ccccn1	2	0	5	0	2	12*
O=C(CC1SCCNC1=O)NCc1ccccc1 (stereo not drawn)	1	0	1	-1	0	1
c1ccc2nc(-c3ccc(N4CCOCC4)cc3)ccc2c1	6.3*	-2	2	0	3.8*	9
Cc1cccc(NC(=O)c2cnc3sccn3c2=O)n1	1	1	6	-1	1	3
CC(=O)Nc1ccc(/C=C/c2nc3ccccc3o2)cc1	4	4.5*	3	0	2	13*
O=C(c1cc2cc(Cl)ccc2oc1=O)N1CCOCC1	-1	-1	-1	-1	0	0
CC1(C)NC(=O)N(CC(=O)N2CCN(c3ccc([N+](=O)[O-])cc3)CC2)C1=O	-2	0	-1	-1	-1	-1
Cc1cnc(C(=O)OCC(=O)c2c[nH]c3ccccc23)cn1	4	1	0	0	2	5
CCN(CC)S(=O)(=O)c1cc(C(=O)NC2CCCCC2)ccc1C	3	-1	2	0	2	11*
Nc1cc(-c2ccc(Cl)cc2)nn1-c1ccccc1	2	2	0	-1	1	9
CCNc1nc(Cl)nc(NCCOc2ccc(C)cc2)n1	0	1	-2	-1	1	-1
Cc1ccc(C(=O)Nc2nnc(-c3ccc(C(C)(C)C)cc3)s2)cc1	1	0	3	-1	0	2
O=C(c1cccc(S(=O)(=O)N2CCCCC2)c1)N1CCc2ccccc21	5.9*	0	-6	-1	0	-2
Oc1ccc(/C=N/Nc2ccc(C(F)(F)F)cn2)cc1	3	0	-2	0	4.4*	9
CC(=O)N1c2ccc(S(=O)(=O)NCCC(=O)Nc3ccc(C)c(F)c3)cc2CC1C (stereo not drawn)	-1	0	-2	-1	-1	0
COc1ccc(C(=O)Cn2cnc3ccccc3c2=O)c(OC)c1	3	1	2	-1	3.6*	6
CCN(CC)CCNC(=O)c1ccc(NC(=O)c2cccc(S(=O)(=O)N3CCc4ccccc43)c2)cc1	-1	0	2	-2	3.9*	1
O=C(/C=C/c1cccc(Br)c1)N1CCN(c2cccc(C(F)(F)F)c2)CC1	2	0	3	-1	0	-4
N#Cc1c(NC(=O)CSc2nnc(-c3ccccc3)o2)sc2c1CCCC2	x	0	x	x	x	x
COc1ccc(-c2sc(C(=O)c3ccc(Cl)cc3Cl)cc2CC(=O)O)cc1	-1	-1	-1	-1	-1	2
CCOC(=O)c1sc(Nc2nc3ccc(OC)cc3s2)cc1C	-1	-1	-2	-1	-1	4
CCN(C(=O)COC(=O)c1[nH]c(=O)[nH]c(=O)c1N)c1ccccc1	0	0	0	0	0	-2
COC(=O)CCCNC(=O)c1ccc(S(=O)(=O)NCc2ccco2)cc1	0	-1	-3	-1	0	0
